CtBP-E1A inh – CtBP/E1A binding inhibition; AlphaScreen GST-E1A/His-CtBP binding, 1536-well; active compounds read low; activity change, % (concentration not given with the values); 0.49% of 340,000 active; AID 651724; in the data active means activity change below about -65%; inconclusive means mostly about -30% to -63%; further: on the % scale 0 is the no-effect control and ±100 the full control effect
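In 5 uL wells, 23 nL compound meets equimolar GST-E1A and His-CtBP (5X stock 125 nM each) for 2 h, 37 °C. Beads (5X, 50 ug/mL) then 1 h, 37 °C, dark.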
JMJD2A Tudor – JMJD2A Tudor domain (human) inhibition; AlphaScreen JMJD2A-Tudor / H3K4me3 peptide binding; O75164; 4.4% of 390,000 active; Potency, µM (titrated, usually from 114 µM), inactives show at the top dose activity change, negative = inhibition, most hits filed as inhibitors; AID 504339; further: potency means the concentration at half of the fitted maximal effect; on the % scale 0 is the no-effect control and ±100 the full control effect; nearly all actives have a fitted effect of over 50% in size
HP1b binding inh – blocks HP1-beta chromodomain binding to methylated histone tails; P83916; AlphaScreen HP1-beta / biotin-H3K9me3 peptide binding; Potency, µM (top dose mostly 114 µM), for the others: at the top dose activity change, negative = inhibition, hits mostly inhibitors; 0.56% of 390,000 active; AID 540317; further: potency means the concentration at half of the fitted maximal effect; nearly all actives have a fitted effect of over 70% in size
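HP1-beta protein (50 nM final) preincubated 30 min at room temperature with biotinylated H3(1-18)K9me3 peptide (50 nM) in PBS pH 7.4, 0.01% Tween-20, then compound added for 30 min. AlphaScreen streptavidin donor/nickel chelate acceptor beads (10 ug/mL final), 30 min dark, luminescence read.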
TDP1 block – inhibitors of human tyrosyl-DNA phosphodiesterase TDP1. Q9NUW8. recombinant TDP1, AlphaScreen DNA substrate cleavage. Potency, µM (titrated, usually from 130 µM), for the others: at the highest dose activity change, negative = inhibition, usual class: inhibitors. 0.28% of 350,000 active. AID 485290; further: potency means the concentration at half of the fitted maximal effect; on the % scale 0 is the no-effect control and ±100 the full control effect; nearly all actives have a fitted effect of over 40% in size
Target sequence (Q9NUW8 whole entry, looked up): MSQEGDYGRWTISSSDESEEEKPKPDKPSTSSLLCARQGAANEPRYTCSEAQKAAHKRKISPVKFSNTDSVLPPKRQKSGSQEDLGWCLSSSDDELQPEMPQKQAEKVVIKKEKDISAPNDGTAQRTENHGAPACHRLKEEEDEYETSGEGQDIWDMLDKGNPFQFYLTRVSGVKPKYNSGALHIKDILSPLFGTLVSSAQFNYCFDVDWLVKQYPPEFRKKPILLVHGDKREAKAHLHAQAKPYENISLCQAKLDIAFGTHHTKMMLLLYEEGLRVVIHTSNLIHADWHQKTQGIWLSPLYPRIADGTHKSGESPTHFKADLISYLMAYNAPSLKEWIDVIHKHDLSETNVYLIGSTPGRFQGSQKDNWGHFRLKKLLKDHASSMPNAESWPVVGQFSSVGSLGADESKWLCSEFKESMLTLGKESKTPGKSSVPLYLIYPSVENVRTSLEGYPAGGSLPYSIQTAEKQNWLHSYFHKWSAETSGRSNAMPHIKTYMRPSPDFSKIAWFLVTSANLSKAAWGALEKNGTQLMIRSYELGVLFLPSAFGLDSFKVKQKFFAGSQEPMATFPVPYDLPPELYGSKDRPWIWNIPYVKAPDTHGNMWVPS
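Enzyme-compound mixtures sat 15 min at room temperature, followed by a 5 min reaction with 15 nM final substrate and 10 min with AlphaScreen beads. Recombinant human Tdp1 was used at 1 nM final.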
Six1-Eya2 blk – inhibitors of human Six1/Eya2 interaction; Q15475+O00167; AlphaScreen GST-Six1/His-Eya2 binding, biochemical; active compounds read low; activity change, % (concentration not given with the values); 0.56% of 360,000 active; in the data active means activity change below about -65%; inconclusive means mostly about -30% to -63%; further: on the % scale 0 is the no-effect control and ±100 the full control effect
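AlphaScreen with GST-Six1 and His-Eya2 (5X mix: 250 nM and 500 nM), glutathione donor and nickel acceptor beads; buffer 50 mM Tris pH 8.0, 300 mM NaCl, 1 mM TCEP; 1 h at 37 C in the dark.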
BAZ2B inh – blocks human BAZ2B; Q9UIF8; AlphaScreen BAZ2B-H3K14Ac peptide displacement; Potency, µM (series often up to 114 µM), for the others: at the highest dose activity change, negative = inhibition, actives largely listed as inhibitors; 4.4% of 360,000 active; further: potency means the concentration at half of the fitted maximal effect; on the % scale 0 is the no-effect control and ±100 the full control effect; nearly all actives have a fitted effect of over 60% in size
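AlphaScreen displacement: compounds (up to 110uM) incubated 30 min at room temperature with a preformed 50 nM BAZ2B/50 nM biotinylated H3K14Ac peptide complex in PBS pH 7.4 with Tween-20. Donor and acceptor beads at 10 ug/mL final added, 20 min light-protected before reading.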
Numbers without * were called inactive; ? = inconclusive; . = not tested or not shown; [ ] = another dose, or the depositor's remark. A selection: hits, their analogues and other compounds. The true share with any hit is near 5.3%. Unless noted, the call rests on the fitted dose curve; in most records, active means well fitted inhibition curve with a large enough effect; inconclusive means small, poorly fitted or top-dose-only effect; inactive means no such curve, though single readings can be large or run the other way.

SMILES	CtBP-E1A inh	JMJD2A Tudor	HP1b binding inh	TDP1 block	Six1-Eya2 blk	BAZ2B inh
CCOc1ccc(NC(=O)Nc2nnc(N3CCCCC3C)s2)cc1 (stereo unspecified)	.	-19.5%	36.2%	8.6%	.	?
CC1CC(C(F)F)n2nc(C(=O)O)cc2N1 (stereo unspecified)	5.8	20µM*	-2.7%	-3.3%	6.5	-10.8%
COc1ccc2[nH]c3c(=O)n(Cc4ccc(C(=O)N5CCC(C(N)=O)CC5)cc4)c(=S)[nH]c3c2c1	.	3.98µM*	?	-2.9%	?	?
CC(C)CNC(=O)N1CCN(S(=O)(=O)c2ccc3c(ccn3C)c2)CC1	.	0.6%	25.7%[57 µM]	1.8%	.	4.0%
COc1cc(CN2CCN(S(=O)(=O)c3ccccc3)CC2)cc(OC)c1O	.	7.6%	32.1%	4.2%	.	-1.5%
O=C1NC(=S)/C(=C\c2ccc(-c3ccccc3Cl)o2)S1	3.8	44.7µM*	?	5.6%	-29.4	17.8µM*
NC1=CC(=O)C(=O)c2ccccc21	-24.3	-17.1%	-1.5%	.	0.8	.
O=C(CCCSc1ccccc1)Nc1nc(-c2ccccn2)cs1	-17.7	-26.8%	15.8%	8.6%	-0.1	-0.6%
Cc1ccc(NC2=C(CC(=O)O)C(c3ccc(F)cc3)N(c3ccc(C)cc3)C2=O)cc1 (stereo unspecified)	.	-14.9%	21.3%	.	.	-22.3%
COC(=O)C(N)Cc1ccc(OC)c([N+](=O)[O-])c1 (stereo unspecified)	2.0	-9.7%	21.9%	2.6%	3.2	0.2%
COc1ccc(C2C(=O)N(C3CCCCCC3)CC(=O)N2Cc2ccc(C)cc2)cc1OC (stereo unspecified)	.	-22.3%	?	5.2%	.	-15.7%
O=C(O)CN1C(=O)/C(=C\c2cc(Br)ccc2OCc2ccc(Cl)cc2)SC1=S	.	56.2µM*	11.1%	.	-12.7	50.1µM*
Cc1ccc(/C=N/n2c(C)n[nH]c2=S)o1	2.1	5.01µM*	15.1%	-2.0%	0.8	-5.3%
CCN(CC)CCC(c1ccc(N(C)C)cc1)c1c(OC)cc(OC)c2c(C)cc(=O)oc12 (stereo unspecified)	.	35.5µM*	?	18.5%	.	.
CCOc1ccccc1CNC(=O)Cn1c(-c2ccccc2)cc(C(C)=O)c1C	.	-21.1%	3.7%	3.9%	.	-7.7%
COC(=O)NCC(c1ccc2c(c1)OCO2)N1CCN(c2ccc(OC)cc2)CC1 (stereo unspecified)	.	17.5%	40.3%	6.5%	-12.8	?
CCOCCCNCC(=O)NC1(C)C2CCC(C2)C1(C)C (stereo unspecified)	0.9	6.31µM*	-56.7%	?	0.0	56.2µM*
Cc1ccc(/C=C2\C(=N)N3N=C(CC(=O)N4CCOCC4)SC3=NC2=O)o1	0.0	56.2µM*	-15.6%	-16.3%	8.1	-27.0%
Cc1cc(=O)[nH]c(SCC(=O)NCc2ccco2)n1	-0.6	79.4µM*	-29.9%	.	-18.4	?
O=C(NN1C(=O)/C(=C/c2cccs2)SC1=S)c1ccccc1	1.9	-5.6%	35.4%	-1.4%	-16.1	11.1%
C=CCn1c(N)c(C(=O)NCCC2=CCCCC2)sc1=S	?	?	?	10.5%	-22.2	39.8µM*
CCCCCCCCCC(=O)OCC(CO)OC(=O)CCCCCCCCC (stereo unspecified)	.	.	.	3.7%	.	.
CC(=O)Oc1cccc(/C=c2\sc3nc(-c4ccco4)nn3c2=O)c1	-3.0	50.1µM*	0.1%	.	-14.8	-34.7%
O=C(Nc1cccc(NC(=O)c2ccccc2Cl)c1)c1ccc([N+](=O)[O-])o1	-15.8	-18.9%	25.8%	0.0%	-10.8	-30.1%
C=CCc1cc(OC)ccc1OCCN(C)Cc1ccccc1	-10.1	25.1µM*	?	-4.9%	-24.0	50.1µM*
SMILES	CtBP-E1A inh	JMJD2A Tudor	HP1b binding inh	TDP1 block	Six1-Eya2 blk	BAZ2B inh
CN(C)Cc1nc2c([nH]1)c(=O)n(C)c(=O)n2C	2.0	3.55µM*	23.9%	-8.2%	-5.4	-3.8%
CCn1c2ccccc2c2cc(CN3CCN(S(C)(=O)=O)CC3)ccc21	1.3	?	?	8.2%	-12.9	?
CC(C)(C)NC(=O)C12CC3CC(CC(Cl)(C3)C1)C2	0.0	-4.8%	24.7%	-3.0%	0.5	-4.3%
Cc1cc(-c2nnc3n2N=C(c2ccccc2)CS3)n[nH]1	?	?	14.7%	3.5%	?	-21.8%
O=C(NCCc1ccc(Cl)cc1)C1CCN(S(=O)(=O)c2ccc(-n3cnnn3)cc2)CC1	6.5	79.4µM*	-11.4%	2.9%	-2.4	-2.7%
O=C(O)CCCCCNc1nc(=S)[nH]c2ccccc12	-2.5	22.4µM*	5.1%	2.8%	-10.5	?
Cc1ccc(OCCn2c(=S)[nH]c3c(N)ncnc32)cc1	-10.0	5.01µM*	?	2.5%	0.7	-26.3%
O=C(Nc1cccc(F)c1)c1ccc(-c2ccccc2)s1	.	10.7%	37.9%	-7.6%	.	-4.2%
CC(C)=NOc1nc(N(C)C)nc(N2CCOCC2)n1	1.8	56.2µM*	-0.9%	1.4%	-6.6	-14.3%
Cc1ccc(CNC(=O)c2nnc(Cc3cccc(F)c3)o2)cc1	.	85.9%	81.6%	-5.2%	.	104.4%
COc1cccc(NC(=O)c2cc(-c3ccc(C)o3)nc3ccccc23)c1	-22.1	56.2µM*	1.4%	.	-12.2	?
O=C1NN(c2ccc(Cl)c(Cl)c2)C(=O)/C1=C/c1ccc(-c2ccccc2C(=O)O)o1	-72.1*	?	?	.	?	39.8µM*
CCc1ccc(C(=O)c2cn(CC(=O)Nc3cccc(OC)c3)c3cc4c(cc3c2=O)OCO4)cc1	.	-21.2%	35.6%	9.0%	.	-1.2%
O=c1cnnc(N/N=C/c2c[nH]c3ccccc23)[nH]1	?	-13.4%	7.3%	2.6%	?	-0.8%
Cc1cc(Cl)ccc1OCCSc1nnc(-c2cccs2)o1	.	106.6%	147.5%	-3.6%	.	215.2%
COc1cc(CNCc2ccc(SC)cc2)cc(OC)c1	-2.1	1.41µM*	?	5.5%	2.2	?
CCc1nnc(NC(=O)c2cc(-c3ccc(C)o3)nc3ccccc23)s1	?	89.1µM*	8.3%	4.4%	-22.1	-20.1%
CN1/C(=C\C(=O)COc2ccc3c(c2)OCO3)C(C)(C)c2ccccc21	-22.7	?	?	5.5%	?	28.2µM*
COc1ccc(-n2ccnc(NCc3ccccc3OC)c2=O)cc1	.	-14.3%	-2.3%	10.5%	.	?

Compound activity: PubChem, National Center for Advancing Translational Sciences (NCATS)
